SRC3 TRFRET art: flags TR-FRET format artefacts in PPARgamma SRC-3 recruitment agonist screen; AID 1048; TR-FRET ratio at 8 µM; TR-FRET artefact counter-screen, PPARgamma/SRC-3 format; hits give high values; hit rate 0.39% among 99,000
PPARg SRC1 recr: promotes SRC-1 coactivator recruitment by human PPARgamma. P37231. PPARgamma-SRC-1 coactivator recruitment biochemical assay. activation, % at 8 µM. hit rate 0.41% among 200,000; in the data active means activation above about 19%
Target sequence (P37231 whole entry, looked up): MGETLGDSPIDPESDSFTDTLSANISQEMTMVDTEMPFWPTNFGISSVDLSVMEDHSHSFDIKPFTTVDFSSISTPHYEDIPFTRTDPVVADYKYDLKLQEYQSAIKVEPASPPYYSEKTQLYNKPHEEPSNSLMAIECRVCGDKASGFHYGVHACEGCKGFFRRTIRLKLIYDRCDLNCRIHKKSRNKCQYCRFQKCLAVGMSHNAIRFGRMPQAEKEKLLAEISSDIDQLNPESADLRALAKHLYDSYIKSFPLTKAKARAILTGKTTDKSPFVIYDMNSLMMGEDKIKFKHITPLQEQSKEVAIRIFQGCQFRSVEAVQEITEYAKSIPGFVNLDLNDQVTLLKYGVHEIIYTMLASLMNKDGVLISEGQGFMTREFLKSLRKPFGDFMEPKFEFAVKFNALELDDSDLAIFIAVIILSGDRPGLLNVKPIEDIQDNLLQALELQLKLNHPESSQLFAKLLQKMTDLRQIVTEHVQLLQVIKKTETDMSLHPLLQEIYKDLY
PPARg SRC3 recr: PPARgamma-driven SRC-3 recruitment agonism | P37231 | biochemical PPARgamma/SRC-3 coactivator recruitment assay | activation, % at 8 µM | hit rate 0.26% among 200,000; in the data active means activation above about 23%
SRC1 TRFRET art: TR-FRET artefact, counter-screen to PPARgamma/SRC-1 agonist assay | TR-FRET detection artefact counter-screen, emission ratio; hits give high values | TR-FRET ratio at 8 µM | hit rate 0.34% among 99,000 | AID 1051; in the data active means TR-FRET ratio above about 2300
PPARg SRC2 recr: PPARgamma-driven SRC-2 recruitment agonism; P37231; PPARgamma LBD-SRC-2 recruitment, biochemical; activation, % at 8 µM; hit rate 0.34% among 200,000; AID 1032; in the data active means activation above about 22%
TR-FRET SRC-2 ct: TR-FRET artefact, counter-screen to PPARgamma/SRC-2 agonist assay; hit rate 0.4% among 200,000; TR-FRET ratio at 8 µM; hits give high values
Large screens that a line does not name were inactive. A selection: hits, their analogues and other compounds. The true share with any hit is near 0.9%. Unless noted, no stated cut-off is given here; in the data, active means TR-FRET ratio above about 2000; inactive means the rest.

N#CC(=C1N=c2ccccc2=N1)c1c(O)[nH]c2ccccc12	none (no result: SRC3 TRFRET art, SRC1 TRFRET art)
CC(C)(C)C(=O)Cn1ncc(Br)c(Br)c1=O	none
Cn1c(N)c(C(=O)c2ccc(Cl)cc2)c(=O)n(C)c1=O	none
O=C(Nc1cnccn1)c1cccc(C(F)(F)F)c1	PPARg SRC2 recr 65, TR-FRET SRC-2 ct 2375 (no result: SRC3 TRFRET art, SRC1 TRFRET art)
CCCC1O[C@@H]2C[C@H]3[C@@H]4CCC5=CC(=O)C=C[C@]5(C)[C@H]4[C@@H](O)C[C@]3(C)[C@]2(C(=O)CO)O1 (some centres not stated)	none
CC(C)(C)c1ccc(-c2nnc3sc(-c4ccncc4)nn23)cc1	PPARg SRC2 recr 190, TR-FRET SRC-2 ct 5672 (no result: SRC3 TRFRET art, SRC1 TRFRET art)
CN1CCc2c(sc3c2C(=O)NC(c2cccs2)N3)C1 (configuration not stated)	none (no result: SRC3 TRFRET art, SRC1 TRFRET art)
CCOc1cc(CNc2ccc(N3CCCC3)cc2)cc(Cl)c1OC	TR-FRET SRC-2 ct 2050
CN(CC1CCCO1)S(=O)(=O)c1ccc(C(=O)Nc2nc3cc4c(cc3s2)OCO4)cc1 (configuration not stated)	PPARg SRC2 recr 23 (no result: SRC3 TRFRET art, SRC1 TRFRET art)
COc1ccc(Oc2ccc(NC(=O)c3ccccc3C)cc2)cc1	none
COc1ccc(NC(=O)Nc2ccc(F)c(F)c2)c(OC)c1	none
Cc1ccc(C)c(S(=O)(=O)N2CCCOC2CNC(=O)C(=O)NCCC2=CCCCC2)c1 (configuration not stated)	none
CCc1cc2ccc(C)cc2nc1SCC(=O)Nc1cc(C)on1	none
Nc1c(C(=O)Nc2ccc(F)cc2)sc2nc(-c3ccco3)ccc12	none (no result: SRC3 TRFRET art, SRC1 TRFRET art)
COc1ccccc1CNC(=O)CCCOc1cc(=O)n(C)c2ccccc12	none (no result: SRC3 TRFRET art, SRC1 TRFRET art)
CC(C)N1CCC(N2CCN(Cc3ccc(-c4ccc(Cl)cc4)o3)CC2CCO)CC1 (configuration not stated)	none
CCc1cccc(C)c1NC(=S)NCc1ccc2c(c1)cc(C)n2C	SRC3 TRFRET art 2094
CCN(CC)S(=O)(=O)c1cccc(C(=O)N/N=C/c2ccc([N+](=O)[O-])o2)c1	none
O=C(CN1CCCC(O)C1)N1c2ccccc2Sc2ccc(C(F)(F)F)cc21 (configuration not stated)	none (no result: SRC3 TRFRET art, SRC1 TRFRET art)
C/C(=N/NS(=O)(=O)c1ccc(C)cc1)c1cccc(NC(=O)c2cccc(Cl)c2)c1	none (no result: SRC3 TRFRET art, SRC1 TRFRET art)
O=C(C1CCCO1)N1CCN(C(=S)Nc2ccc(F)c(Cl)c2)CC1 (configuration not stated)	none
O=S(c1ccc2ccccc2c1)c1cnns1 (configuration not stated)	none (no result: SRC3 TRFRET art, SRC1 TRFRET art)
CCOc1cc(CNc2ccc(N3CCN(C(C)=O)CC3)cc2)cc(Br)c1OC	PPARg SRC2 recr 22
COc1ccc(OC)c(-c2c3c([nH]c(=S)c2C#N)CCCC3)c1	SRC1 TRFRET art 2339
COc1ccc(/C=C\C(=O)NCc2ccc3c(c2)cc(C)n3C)cc1OC	SRC3 TRFRET art 2112
CCN(CC)C(=O)C(=O)N/N=C/c1ccc(C(=O)O)cc1	none
CC1(C)OC2OC(C(=O)N/N=C/c3cc(Br)ccc3O)C3OC(C)(C)OC3C2O1 (configuration not stated)	none
Cc1nn(-c2ccc(Cl)cc2)c2sc(C(=O)c3c(N)n(C)c(=O)n(C)c3=O)cc12	PPARg SRC1 recr 25 (no result: SRC3 TRFRET art, SRC1 TRFRET art)
COCc1cc(C)nc(Nc2ccc(C)cc2C)c1C#N	TR-FRET SRC-2 ct 1983 (no result: SRC3 TRFRET art, SRC1 TRFRET art)
O=C(N/N=C/c1ccc(O)cc1)c1csc2ccccc12	PPARg SRC1 recr 46 (no result: SRC3 TRFRET art, SRC1 TRFRET art)
CSc1ccc(C(=O)C2CCCN(C(=O)c3cc4cc(F)ccc4[nH]3)C2)cc1 (configuration not stated)	SRC3 TRFRET art 2454, SRC1 TRFRET art 2545, TR-FRET SRC-2 ct 2021
COc1ccc(NC(=S)N2CCN(C(=O)C3CCCO3)CC2)c(OC)c1 (configuration not stated)	none
CC(C)[C@H](NC(=O)OC(C)(C)C)c1nnc(SCc2cccc(F)c2)o1	PPARg SRC1 recr 55 (no result: SRC3 TRFRET art, SRC1 TRFRET art)
S=c1[nH]nc(-c2ccccc2)n1C1C=CCCC1 (configuration not stated)	SRC1 TRFRET art 2316
COc1ccc(C2CC(c3ccc(Br)cc3)=NN2C(=O)CSC2=NCCS2)cc1 (configuration not stated)	SRC3 TRFRET art 2257
CCOC(=O)C1CCCN(S(=O)(=O)c2cc(Br)cc3c2N(C(=O)C2CC2)CC3)C1 (configuration not stated)	PPARg SRC1 recr 26
N#Cc1c(-c2cccnc2)c2c([nH]c1=S)CCCC2	none (no result: SRC3 TRFRET art, SRC1 TRFRET art)
CCc1cccc(NC(=O)C2CCCN(S(=O)(=O)c3c(C)[nH]c(=O)[nH]c3=O)C2)c1 (configuration not stated)	none (no result: SRC3 TRFRET art, SRC1 TRFRET art)
CCOC(=O)c1sc2nc(CC(=O)OC)nc(NCc3ccc(F)cc3)c2c1C	PPARg SRC2 recr 57, TR-FRET SRC-2 ct 3064 (no result: SRC3 TRFRET art, SRC1 TRFRET art)
CCc1cc2cc3c(cc2nc1SCC(=O)Nc1cc(C)on1)OCO3	PPARg SRC1 recr 36 (no result: SRC3 TRFRET art, SRC1 TRFRET art)
CSc1ccc(C(=O)C2CCCN(C(=O)c3csc(C(C)=O)c3)C2)cc1 (configuration not stated)	none
Oc1c(Br)cc(Br)cc1C=NCc1ccc(F)cc1	PPARg SRC1 recr 21
O=C(OCC(=O)N1CCc2ccccc21)c1cncc(Br)c1	none
COC(CNC(=O)c1cc(-c2ccncc2)nc2ccc(S(=O)(=O)N3CCOCC3)cc12)OC	none
CCCNC(=O)[C@H](Cc1c[nH]c2ccccc12)NC(=O)c1ccccc1Cl	none
NC(=O)c1c(NC(=S)Nc2ccccc2)sc2c1CCCC2	SRC1 TRFRET art 2381
Cc1occc1C(=O)N/N=C/c1ccc(Br)s1	PPARg SRC1 recr 22
Cc1csc(NC(=O)CSc2nnc(NC(=O)C3CC(=O)N(c4ccccc4)C3)s2)n1 (configuration not stated)	SRC1 TRFRET art 2325
CC(C)N1CCN(Cc2ccc(Oc3ncccn3)cc2)CC1CCO (configuration not stated)	PPARg SRC1 recr 21
Cn1c(/C(C#N)=C(\O)COc2ccc3ccccc3c2)nc2ccccc21	PPARg SRC2 recr 32, TR-FRET SRC-2 ct 2360
Cc1[nH]c2ccccc2c1/C=C(\C#N)C(=O)NCc1ccccc1	none
CCOC(=O)c1[nH]c2c(c1-c1ccc(OC)cc1)C(=O)CC(c1ccc(OC)c(OC)c1)C2 (configuration not stated)	none
Cc1nn(Cc2c(F)cccc2Cl)c(C)c1[N+](=O)[O-]	PPARg SRC1 recr 21
Cc1nc2sccc2c(=O)n1N	none
Cc1ccc(S(=O)(=O)N2CCC(=O)N(C(COCc3cccc(C(F)(F)F)c3)C(C)C)CC2)cc1 (configuration not stated)	none
O=C(O)c1ccccc1C(=O)NNc1ccc(Cl)cc1Cl	none
C[C@@H](C(=O)OCn1nnc2ccccc2c1=O)N1C(=O)C2CCCCC2C1=O (some centres not stated)	none
CN(CC1CCCO1)S(=O)(=O)c1ccc(C(=O)Nc2ccc3c(c2)OCO3)cc1 (configuration not stated)	none
COC(=O)CCC(=O)c1oc2ccc(Br)cc2c1N	PPARg SRC2 recr 24 (no result: SRC3 TRFRET art, SRC1 TRFRET art)
N#C/C(=C\c1ccc(N2CCOCC2)c([N+](=O)[O-])c1)c1nc2ccccc2[nH]1	none
Cc1ccc(S(=O)(=O)c2nc(Nc3ccccc3)sc2Cl)cc1	none
COc1ccc(NC(=O)NCc2ccc3c(c2)OCO3)cc1	none
C=CCN1C(=O)/C(=C\c2ccc(Oc3nc(N4CCOCC4)nc(N4CCOCC4)n3)c(OC)c2)SC1=S	none
OCCCC1CCCN(Cc2cn[nH]c2-c2ccc(F)cc2F)C1 (configuration not stated)	none
